An excerpt weighted towards active compounds, which were near 2.3% of everything screened.
CHO-K1 Ca antag: M1 antagonist counterscreen hit in parental CHO-K1 cells; actives 0.6% (n = 360,000); ATP-induced calcium, Fluo-8 fluorescence; inhibition, % at 3 µM;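 active means inhibition above a per-plate cutoff, the plate's mean sample inhibition plus 3 SD, cut at about 24% in these data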;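 further: 0% = DMSO plus EC80 ATP and 100% = DMSO alone without ATP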
CHRM1 agonist: human M1 muscarinic receptor agonists, primary screen, Fluo-8 calcium fluorescence, CHO-K1 cells, HTS | actives 0.33% (n = 360,000) | activation, % at 3 µM | CHO-K1 hM1, agonist mode; 0% DMSO, 100% acetylcholine EC100;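 active means activation above the run's mean compound activation plus 3 SD, cut at about 16% in these data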;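 further: peak over basal fluorescence ratio within a 140 s kinetic read after compound addition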
Target sequence (P11229 whole entry, looked up): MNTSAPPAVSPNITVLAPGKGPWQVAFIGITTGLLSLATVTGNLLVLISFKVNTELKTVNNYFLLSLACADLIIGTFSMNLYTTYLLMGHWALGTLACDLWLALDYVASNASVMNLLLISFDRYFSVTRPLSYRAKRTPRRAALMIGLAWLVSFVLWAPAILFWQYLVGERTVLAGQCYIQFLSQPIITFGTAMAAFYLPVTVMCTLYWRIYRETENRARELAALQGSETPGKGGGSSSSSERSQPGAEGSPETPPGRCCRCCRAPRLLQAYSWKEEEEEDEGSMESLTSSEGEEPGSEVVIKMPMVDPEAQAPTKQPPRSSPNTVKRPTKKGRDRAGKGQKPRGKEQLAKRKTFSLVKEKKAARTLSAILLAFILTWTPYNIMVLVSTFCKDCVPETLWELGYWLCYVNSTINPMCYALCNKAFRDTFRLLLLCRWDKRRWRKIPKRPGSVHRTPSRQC
CHRM1 antagonist: human M1 muscarinic receptor antagonists, primary screen, CHO-K1 cells, Fluo-8 calcium fluorescence, 1536-well. Muscarinic acetylcholine receptor M1 (Homo sapiens), P11229. CHO-K1 hM1, ACh EC80 antagonist. inhibition, % at 3 µM. actives 1.3% (n = 360,000). AID 588852, 2011;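 active means percent inhibition above its own plate's cutoff, namely the mean of that plate's compound wells plus 3 SD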;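 further: peak over basal fluorescence ratio during 140 s after agonist addition; 0% = ACh EC80 plus DMSO and 100% = DMSO alone without agonist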
CHRM1 PAM: human M1 muscarinic receptor positive allosteric modulators, primary screen, CHO-K1 cells, Fluo-8 calcium fluorescence, 1536-well | CHO-K1 hM1, ACh EC20; 0% = ACh EC20, 100% = maximal ACh | activation, % at 3 µM | actives 0.088% (n = 360,000) | AID 588819, 2011 | Muscarinic acetylcholine receptor M1 (Homo sapiens), P11229; in the data active means activation above about 19%, passing the limit was not always enough
CHO-K1 Ca ag: counter-screen for M1 agonists: effect in parental CHO-K1 cells; AID 602248, 2012; activation, % at 3 µM; actives 0.48% (n = 360,000); Fluo-8 calcium fluorescence; scaled to maximal ATP response, vehicle zero; in the data active means activation above about 15%;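 further: untransfected CHO-K1 host cells lacking M1 receptor as counterscreen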
CHO-K1 Ca PAM: nonselective calcium activators in parental CHO-K1 cells, primary screen, counter-screen for M1 PAM project, cell-based, Fluo-8 calcium fluorescence, full deck, 1536-well; ATP EC20; 0% at ATP EC20, 100% at ATP max; actives 0.02% (n = 360,000); activation, % at 3 µM; AID 602247, 2012;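 active means activation above the run cutoff, the mean activation of all test compounds plus 3 SD, cut at about 40% in these data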;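 further: peak over basal fluorescence ratio in a 140 s read after ATP addition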
The depositor's hits bear a star.

Screening CN(C(=O)c1ccc(NC(=O)Cc2ccccc2)cc1)c1ccccc1 returned CHO-K1 Ca antag 3, CHRM1 agonist 0, CHRM1 antagonist 2, CHRM1 PAM -1, CHO-K1 Ca ag 3 and CHO-K1 Ca PAM -12.
`CC(NC(=O)c1ccc(OC2CCN(S(=O)(=O)N(C)C)CC2)cc1)C1CC1` (configuration not stated) gave CHO-K1 Ca antag -6, CHRM1 agonist -11, CHRM1 antagonist -2, CHRM1 PAM 8, CHO-K1 Ca ag 2 and CHO-K1 Ca PAM 3.
`CC(=O)Nc1cccc(NC(=O)c2cc(-c3cccnc3)nc3ccc(Br)cc23)c1` gave CHO-K1 Ca antag 6, CHRM1 agonist -5, CHRM1 antagonist 42*, CHRM1 PAM -22, CHO-K1 Ca ag 6 and CHO-K1 Ca PAM -16.
CCN(CC(=O)Nc1ccc(NC(C)=O)cc1)C(=O)c1cc(-c2ccccc2Cl)nc2ccccc12 was read as CHO-K1 Ca antag 3, CHRM1 agonist 0, CHRM1 antagonist 41*, CHRM1 PAM -16, CHO-K1 Ca ag 8 and CHO-K1 Ca PAM -5.
COc1ccc(N2CC(C(=O)N3CCN(C(=O)c4ccco4)CC3)CC2=O)cc1 (configuration not stated) was read as CHO-K1 Ca antag -2, CHRM1 agonist -3, CHRM1 antagonist -8, CHRM1 PAM 4, CHO-K1 Ca ag 0 and CHO-K1 Ca PAM -4.
`C=CCN(CC=C)Cc1cc(=O)oc2cc(C)cc(C)c12` gave CHO-K1 Ca antag -23, CHRM1 agonist -7, CHRM1 antagonist -31, CHRM1 PAM -4, CHO-K1 Ca ag 0 and CHO-K1 Ca PAM 9.
O=C(O)c1cc(S(=O)(=O)N2CC3CC3C2C(=O)O)c(Cl)cc1Cl (configuration not stated) was read as CHO-K1 Ca antag 5, CHRM1 agonist -2, CHRM1 antagonist 24, CHRM1 PAM -6, CHO-K1 Ca ag 0 and CHO-K1 Ca PAM -12.
For CSc1ncccc1C(=O)N1CCC(C)(C(=O)O)C1 (configuration not stated) the results were CHO-K1 Ca antag 5, CHRM1 agonist -3, CHRM1 antagonist -8, CHRM1 PAM 0, CHO-K1 Ca ag 0 and CHO-K1 Ca PAM 8.
Screening COc1ccccc1N(C)S(=O)(=O)c1ccc(C(=O)Nc2cccc(S(=O)(=O)N3CCOCC3)c2)cc1 returned CHO-K1 Ca antag 5, CHRM1 agonist -4, CHRM1 antagonist 38*, CHRM1 PAM -22, CHO-K1 Ca ag 8 and CHO-K1 Ca PAM 3.
Screening O=C(Nc1ccc2c(c1)OCCO2)c1[nH]c(C(F)(F)F)nc1-c1ccccc1 returned CHO-K1 Ca antag -19, CHRM1 agonist 6, CHRM1 antagonist -28, CHRM1 PAM -4, CHO-K1 Ca ag 8 and CHO-K1 Ca PAM -4.
COc1ccc(C(=O)C2CCCN(Cc3ccc(C#CCCO)cc3)C2)cc1F (configuration not stated) was read as CHO-K1 Ca antag 4, CHRM1 agonist -13, CHRM1 antagonist 58*, CHRM1 PAM -33, CHO-K1 Ca ag 1 and CHO-K1 Ca PAM -11.
CCOC(=O)N1CCC(NC2CCCCCCC2)CC1 was read as CHO-K1 Ca antag -4, CHRM1 agonist -7, CHRM1 antagonist 74*, CHRM1 PAM -27, CHO-K1 Ca ag 2 and CHO-K1 Ca PAM 1.
Screening Cc1ccccc1NC(=O)Cc1nc(COC(=O)c2ccc(S(C)(=O)=O)c([N+](=O)[O-])c2)cs1 returned CHO-K1 Ca antag 5, CHRM1 agonist -5, CHRM1 antagonist 34*, CHRM1 PAM -26, CHO-K1 Ca ag 4 and CHO-K1 Ca PAM -10.
Screening Cn1c(N2CCCC2)nc2c1c(=O)n(Cc1ccc(Cl)cc1)c(=O)n2C returned CHO-K1 Ca antag 23, CHRM1 agonist -3, CHRM1 antagonist 8, CHRM1 PAM -3, CHO-K1 Ca ag 0 and CHO-K1 Ca PAM -6.
`O=C(CC(C(=O)O)c1cccc(Cl)c1Cl)c1ccccc1` (configuration not stated) gave CHO-K1 Ca antag -9, CHRM1 agonist -5, CHRM1 antagonist -11, CHRM1 PAM 9, CHO-K1 Ca ag 1 and CHO-K1 Ca PAM 16.
`O=C(Nc1ccc(F)c(Cl)c1)c1ccccc1NC(=O)C1CCCCC1C(=O)O` (configuration not stated) gave CHO-K1 Ca antag 26*, CHRM1 agonist -2, CHRM1 antagonist 19, CHRM1 PAM -10, CHO-K1 Ca ag 0 and CHO-K1 Ca PAM -7.
For COc1ccc(Cl)cc1Nc1cc(C)nc2nc(C)nn12 the results were CHO-K1 Ca antag -3, CHRM1 agonist 0, CHRM1 antagonist -4, CHRM1 PAM 17, CHO-K1 Ca ag 1 and CHO-K1 Ca PAM 10.
O=C(Nc1ccccc1)Nc1nnc([C@H]2C[C@H](O)[C@@H](CO)O2)s1 was read as CHO-K1 Ca antag 26*, CHRM1 agonist -3, CHRM1 antagonist -3, CHRM1 PAM 1, CHO-K1 Ca ag 0 and CHO-K1 Ca PAM 4.
For O=C(O)c1ccc(S(=O)(=O)NC2CCCc3ccccc32)cc1 (configuration not stated) the results were CHO-K1 Ca antag -10, CHRM1 agonist 0, CHRM1 antagonist -6, CHRM1 PAM 4, CHO-K1 Ca ag 0 and CHO-K1 Ca PAM 9.
For O=C(NCCCN1CCC(Cc2ccccc2)CC1)c1ccc(CS(=O)c2ccccc2Cl)o1 (configuration not stated) the results were CHO-K1 Ca antag 8, CHRM1 agonist -7, CHRM1 antagonist 50*, CHRM1 PAM -24, CHO-K1 Ca ag 2 and CHO-K1 Ca PAM -11.
Screening O=S(=O)(CCc1ccccc1)CS(=O)(=O)CCc1ccccc1 returned CHO-K1 Ca antag -12, CHRM1 agonist -1, CHRM1 antagonist -9, CHRM1 PAM 0, CHO-K1 Ca ag 1 and CHO-K1 Ca PAM 0.
For O=C(Nc1ccccc1)Nc1ccc(Br)c(Cl)c1 the results were CHO-K1 Ca antag 27*, CHRM1 agonist 0, CHRM1 antagonist 28, CHRM1 PAM -13, CHO-K1 Ca ag 13 and CHO-K1 Ca PAM 3.
`CC1C/C(=N/NC(=O)c2cccc(F)c2)c2ccc(O)cc2C1` (configuration not stated) gave CHO-K1 Ca antag -7, CHRM1 agonist -3, CHRM1 antagonist -12, CHRM1 PAM 7, CHO-K1 Ca ag 4 and CHO-K1 Ca PAM 7.
Screening CCN(CC)CC(C)(C)C(=O)/C=C/c1ccc(/C=C/C(=O)C(C)(C)CN(CC)CC)cc1 returned CHO-K1 Ca antag 25*, CHRM1 agonist -8, CHRM1 antagonist 15, CHRM1 PAM -9, CHO-K1 Ca ag 0 and CHO-K1 Ca PAM -9.
`CCN(C(=O)CSc1nc2cc(C(=O)OC)ccc2c(=O)n1Cc1ccco1)c1cccc(C)c1` gave CHO-K1 Ca antag 26*, CHRM1 agonist 0, CHRM1 antagonist 1, CHRM1 PAM 11, CHO-K1 Ca ag -1 and CHO-K1 Ca PAM -5.
